Reference: PubChem BioAssay AID834 (PCMD, 2007)
Out of some 85,000 compounds screened, about 120 (0.14%) were called active.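 The calls were made as follows: active = inhibition above 20%; inactive = inhibition below 20%.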 The sample as a whole holds a higher share of actives than the screen did.

Test: clotrimazole potentiators killing Candida biofilms, primary screen, with clotrimazole, Alamar Blue (AID 834);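 also: preformed 24 hr biofilms exposed to compound for 48 hr; 0% = biofilm without compound and 100% = blank killed by clotrimazole plus chlorhexidine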
Conditions: C. albicans biofilm + clotrimazole, at 6 µM, stronger effect = higher value
For `S=c1[nH]nc(-c2ccc(Cl)cc2)n1CC1CCCO1` (stereo unspecified), the inhibition was 7.93% (inactive).
With `CC1CCCN(C(C(=O)Nc2ccc(C(C)C)cc2)c2ccc3c(c2)OCO3)C1` (stereo unspecified) the inhibition was 6.31% (inactive).
With `Cc1ccccc1-n1c(C)cc(/C=C2\NC(=O)NC2=O)c1C` the inhibition was 2.93% (inactive).
In the case of `CC(C)C(=O)Nc1ccc2c(c1)oc1ccccc12`, the inhibition is reported as 9.6% (inactive).
For `O=C(Cc1ccccc1)Nc1c(C(=O)N2CCCCCC2)cnn1-c1ccccc1`, the inhibition was -2.24% (inactive).
With `CCCc1cc(=O)[nH]c(SCC(=O)c2cc(C)n(CCC)c2C)n1` the inhibition was 9.55% (inactive).
For `O=S(=O)(NCCc1ccccc1)c1ccccc1`, the inhibition was 5.09% (inactive).
With `C=C(C)CNC(=S)/N=c1\scc(C)n1CC` the inhibition was 1.12% (inactive).
With `CC(C)(C)C1CCc2c(sc3nc(SCC(N)=O)nc(N)c23)C1` (stereo unspecified) the inhibition was 9.53% (inactive).
For `CCOc1ccc(C(=O)NC(C(=O)NCc2ccccn2)C(C)C)cc1` (stereo unspecified), the inhibition was -4.48% (inactive).
With `Cc1cc(C(=O)OC(C)C(=O)Nc2cccc(S(=O)(=O)N3CCOCC3)c2)c(C)o1` (stereo unspecified) the inhibition was 0.93% (inactive).
For `O=C(Nc1cccc(NC(=O)c2ccco2)c1)c1cnccn1`, the inhibition was 4.07% (inactive).
For `Cc1cc(C)c(OCC(=O)N/N=C/c2ccco2)c(C)c1`, the inhibition was -5.16% (inactive).
For `CC(C)CC(=O)Nc1cc(C(F)(F)F)ccc1N1CCOCC1`, the inhibition was 1.97% (inactive).
With `Cc1ccc(NC(=O)N2CCC(c3nc4c(nnn4Cc4c(F)cccc4Cl)c(=O)[nH]3)CC2)cc1` the inhibition was 5.75% (inactive).
In the case of `CC1CCN(S(=O)(=O)c2ccc(S(=O)(=O)NCc3ccco3)cc2)CC1`, the inhibition is reported as 6.18% (inactive).
In the case of `CCN(CC)C(=O)CSc1nnc(C2CCCCC2)o1`, the inhibition is reported as 2.47% (inactive).
In the case of `CCCc1nc2sc3c(c2c(=O)n1NC(=O)CCCl)CCCC3`, the inhibition is reported as -7.02% (inactive).
For `COc1ccc(CN(Cc2ccco2)S(=O)(=O)c2ccc(S(=O)(=O)N3CCCC3)cc2)cc1`, the inhibition was 1.45% (inactive).
With `CCOc1cccc(NC(=O)Cn2nc(-c3ccc4c(c3)OCCO4)ccc2=O)c1` the inhibition was -3.83% (inactive).
With `CC(c1ccco1)N(C(=O)COc1ccccc1[N+](=O)[O-])c1ccccn1` (stereo unspecified) the inhibition was 7.57% (inactive).
In the case of `Cc1cccc(N2CCN(C(=O)c3cnn4c(C(F)F)cc(-c5ccccc5)nc34)CC2)c1C`, the inhibition is reported as 7.54% (inactive).
For `Cc1noc(COc2ccccc2OCc2onc(C)c2Cl)c1Cl`, the inhibition was -3.84% (inactive).
With `OC(COc1ccc2c(c1)CCC2)CN1CCN(c2cccc(Cl)c2)CC1` (stereo unspecified) the inhibition was 3.52% (inactive).
With `O=C(CCCn1c(SCC(=O)c2ccccc2)nc2ccccc2c1=O)NCC1CCCO1` (stereo unspecified) the inhibition was 0.02% (inactive).
In the case of `Cc1cccc(N2CCN(C(c3ccc(N(C)C)cc3)c3nnnn3C(C)(C)C)CC2)c1C` (stereo unspecified), the inhibition is reported as 4.97% (inactive).
For `COc1cc2c(cc1OC)C(C(C)C)=NC(C)(C)C2`, the inhibition was 4.82% (inactive).
With `CCn1nnnc1SCC(=O)c1ccc(C)cc1C` the inhibition was -2.31% (inactive).
For `CC1=NN(C(C)C)C(=O)C1`, the inhibition was 9.86% (inactive).
In the case of `COc1ccccc1C(=O)N1CC2(C)CC1CC(C)(C)C2` (stereo unspecified), the inhibition is reported as -0.87% (inactive).
With `Cc1nnc(SCC(=O)Nc2ncc3c(n2)CC(C)(C)CC3=O)s1` the inhibition was 3.95% (inactive).
In the case of `COc1ccccc1-c1nc(C#N)c(N2CCC(C(N)=O)CC2)o1`, the inhibition is reported as 7.17% (inactive).
With `Clc1cccc(N=C2NN=C(c3ccc4c(c3)OCCO4)CS2)c1` the inhibition was 1.81% (inactive).
For `Cn1c(-c2sc3cc(C(F)(F)F)cnc3c2-c2ccccc2)n[nH]c1=S`, the inhibition was 1.53% (inactive).
For `CCN1C(=O)/C(=C2/Sc3ccc(OC)cc3N2C)SC1=Nc1ccc(C)cc1`, the inhibition was -3.03% (inactive).
For `C=CCOC(=O)C1=C(C)NC(SCC(=O)OCC)=C(C#N)C1c1ccc(C)cc1` (stereo unspecified), the inhibition was 3.88% (inactive).
For `C=CCNC(=O)c1cc2nc(C3CC3)cc(C(F)F)n2n1`, the inhibition was 3.65% (inactive).
With `CCCCCCNCCn1cnc2c(N)ncnc21` the inhibition was 8.75% (inactive).
In the case of `CC(C)(C)c1ccc(OC2=CS(=O)(=O)c3ccccc32)cc1`, the inhibition is reported as 1.17% (inactive).
In the case of `CCc1ccc(C2C(C#N)=C(N)Oc3n[nH]c(CC(=O)OC)c32)cc1` (stereo unspecified), the inhibition is reported as 8.34% (inactive).
For `COc1ccc(OC)c(-n2nnnc2SCC(=O)Nc2cc(C)ccc2OC)c1`, the inhibition was 4% (inactive).
In the case of `CCn1c2ccccc2c2cc(NC(=S)N3CCOCC3)ccc21`, the inhibition is reported as 5.56% (inactive).
For `COCCNC(=O)Cn1cc(C(=O)c2cccs2)c2ccccc21`, the inhibition was -3% (inactive).
In the case of `COC(=O)c1ccccc1Sc1c(/C=N/OCc2ccc(Cl)cc2)c(C(F)(F)F)nn1C`, the inhibition is reported as -1.64% (inactive).
With `Cc1nn(Cc2ccccc2)c2c1C(c1ccccc1)C(C#N)=C(N)O2` (stereo unspecified) the inhibition was 4.23% (inactive).
For `CC1=NN(/C(=N\c2nnc(C)s2)Nc2ccccc2)[C@H](c2ccc(C)cc2)S1`, the inhibition was 4.3% (inactive).
With `O=C(NCCCn1ccnc1)Nc1ccc(Cl)cc1Cl` the inhibition was 8.78% (inactive).
In the case of `O=P(O)(CP(=O)(c1ccccc1)c1ccccc1)c1ccccc1O`, the inhibition is reported as 7.77% (inactive).
With `Cc1cc(SCC(=O)c2ccccc2)nc(SCC(=O)c2ccccc2)n1` the inhibition was 9.02% (inactive).
For `COc1ccc(CCNS(=O)(=O)c2ccc(F)cc2)cc1OC`, the inhibition was 0.3% (inactive).
In the case of `Cn1c(Cc2cccc3ccccc23)nnc1SCC(=O)N1CCN(c2cccc(Cl)c2)CC1`, the inhibition is reported as 2.35% (inactive).
With `O=C(NC1CCCCC1)C1CC(=O)N(CCc2ccccc2)C1` (stereo unspecified) the inhibition was 5.26% (inactive).
In the case of `COC(=O)c1ccc(CSc2nnc(NC(C)C)s2)cc1`, the inhibition is reported as 8.02% (inactive).
In the case of `CCOC(=O)c1sc(NC(=O)CSc2nc(C)cc(C(F)(F)F)n2)c(C#N)c1C`, the inhibition is reported as 4.2% (inactive).
In the case of `CCOc1c(Br)cc(/C=C2\C(=O)N(CCC#N)N=C2C)cc1OC`, the inhibition is reported as -1.46% (inactive).
In the case of `Cc1ccc(-c2cc(C(=O)NCC3CCCO3)c3ccccc3n2)o1` (stereo unspecified), the inhibition is reported as 5.01% (inactive).
In the case of `CCCCOc1ccc(N(CC(=O)NCC2CCCO2)C(=O)CCC(=O)Nc2cc(C)ccn2)cc1` (stereo unspecified), the inhibition is reported as 5.21% (inactive).
In the case of `CCCCNS(=O)(=O)c1ccc(S(=O)(=O)n2cnc3ccccc32)cc1`, the inhibition is reported as 0.82% (inactive).
With `FC(F)(F)c1cc(-c2ccco2)nc(NCc2ccc(Cl)cc2)n1` the inhibition was -7.36% (inactive).
For `CCOCCn1c(C(C)C)nc2ccccc21`, the inhibition was 0.21% (inactive).
For `CCN1CCN(C(=O)C2(NC(=O)Nc3cccc(F)c3)CCCCC2)CC1`, the inhibition was -2.53% (inactive).
In the case of `O=C1Nc2cc(Cl)c(Cl)cc2N(O)N1c1cc(Cl)cc(Cl)c1`, the inhibition is reported as -1.77% (inactive).
For `CC(C)(C)NC(=O)Cn1c(SCC(=O)Nc2nccs2)nc2ccccc21`, the inhibition was -3.28% (inactive).
With `CCOC(=O)N1CCN(Cc2nc(N)nc(Nc3ccc(C)cc3)n2)CC1` the inhibition was 4.91% (inactive).
With `Cc1cccc2nc(CSc3nc4[nH]ncc4c(=O)n3-c3cccc(Cl)c3)cc(=O)n12` the inhibition was -2.14% (inactive).
In the case of `CCc1cccc(C)c1N(C(=O)Cn1c(CO)nc2ccccc21)C(C)COC` (stereo unspecified), the inhibition is reported as 2.34% (inactive).
In the case of `Cc1cccc(NC(=O)C2CC(=O)OC23CCCC3)c1` (stereo unspecified), the inhibition is reported as -0.65% (inactive).
With `CCn1nccc1C(=O)Nc1ccc(Cl)c(Cl)c1` the inhibition was 6.51% (inactive).
In the case of `COC(=O)c1ccccc1Oc1c(F)c(F)nc(N2CCOCC2)c1F`, the inhibition is reported as 8.84% (inactive).
For `Cc1c(C=O)c2ccccn2c1C(=O)c1ccncc1`, the inhibition was -3.35% (inactive).
In the case of `COc1ccc(S(=O)(=O)Nc2ccc3oc(C)c(C(C)=O)c3c2)cc1`, the inhibition is reported as -2.16% (inactive).
With `CCOc1ccc2c(c1)C(c1ccc(C)cc1)=NNC(c1ccc(C)cc1)=N2` the inhibition was -0.27% (inactive).
With `CC(C)N1C(=S)SC(C)(C)C1n1oc(=O)n(-c2ccc(Cl)c(Cl)c2)c1=O` (stereo unspecified) the inhibition was 8.09% (inactive).
With `Cc1ccc(CNC(=O)COc2ccc(S(=O)(=O)NC(C)C)cc2)cc1` the inhibition was 4.65% (inactive).
For `COc1ccc(CN(CC(=O)NC2CCCC2)C(=O)CCC(=O)Nc2cc(C)on2)cc1`, the inhibition was -2.23% (inactive).
In the case of `Cc1nnc(SCc2nc3ccccc3nc2C)s1`, the inhibition is reported as 5.78% (inactive).
For `c1ccc(-n2nc3ccccc3n2)cc1`, the inhibition was 9.8% (inactive).
For `CC(=O)Oc1ccc(NC(=O)CCC2CCCCC2)c(C(=O)O)c1`, the inhibition was 4.27% (inactive).
In the case of `CC(C)OC(=O)c1c(NC(=O)c2ccco2)sc2c1CCCC2`, the inhibition is reported as 4.89% (inactive).
For `COc1ccc(Br)cc1CN1CCN(C(=O)c2cccc(OC)c2OC)CC1`, the inhibition was -0.18% (inactive).
In the case of `O=C(c1ccc(CN2CCOCC2)cc1)N1CCN(c2ccccc2F)CC1`, the inhibition is reported as 3.38% (inactive).
